Screens from PubChem BioAssay.
KCNQ2 inh = rat KCNQ2 potassium channel inhibitors, primary screen, cell-based, CHO-K1, FluxOR thallium flux, B-score. Potassium voltage-gated channel subfamily KQT member 2 (Rattus norvegicus), O88943. 1.1% of 310,000 active. 20 min; hits give low values. B-score at 10 µM;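 active = fluorescence ratio B-score at most minus 3 library SDs, with starting brightness B-score within 2 library SDs, cut at about -5.5 in these data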
KCNQ2 pot = potentiators of rat KCNQ2 potassium channel. B-score at 10 µM. CHO-K1 KCNQ2, FluxOR thallium flux fluorescence; hits give high values. Potassium voltage-gated channel subfamily KQT member 2 (Rattus norvegicus), O88943. 0.54% of 310,000 active. AID 2239, 2010;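 active = fluorescence ratio B-score at least 3 SD of library B-scores, with initial fluorescence B-score within 3 of them, cut at about 5.3 in these data; same plate scores as AID 2156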;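 note: B-score of peak minus minimum over baseline fluorescence ratio after K+ and Tl+ stimulus; positive B-score means potentiation of KCNQ2 with more thallium influx and brighter signal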
An asterisk follows results filed as active. An excerpt weighted towards active compounds, which were near 1.6% of everything screened.

O=C(COc1ccccc1)NCCSCc1ccc(Cl)cc1 was read as KCNQ2 inh -6.6* and KCNQ2 pot -6.6.
`CC(C)c1ccc(Oc2cccc(C(=O)/C(C#N)=C/N(C)C)c2)cc1` gave KCNQ2 inh -6.2* and KCNQ2 pot -6.2.
Screening COc1ccc(OCC(=O)OC2CCCN(C)C2)cc1 (centres undefined) returned KCNQ2 inh inactive.
COC(=O)C1=C(C)N(Cc2ccccc2)C(=S)N[C@H]1c1cccc(F)c1 was read as KCNQ2 inh inactive.
`CCN=C(NCC)SC1CC(=O)N(c2ccc(OC)cc2)C1=O` (centres undefined) gave KCNQ2 inh inactive.
`Cn1c(CC(=O)Nc2ccccc2)c(Sc2ccccc2)c2ccccc21` gave KCNQ2 inh -6.2* and KCNQ2 pot -6.2.
Screening Clc1cc(Br)ccc1OCCCNCc1ccccc1 returned KCNQ2 inh inactive.
For C=CCn1c(CSCc2ccc(Cl)cc2)nnc1SCC(=O)NCc1ccccc1 the results were KCNQ2 inh -6.5* and KCNQ2 pot -6.5.
Cn1c(-c2ccccc2)cnc1NCc1ccc(-c2ccccc2)cc1 was read as KCNQ2 inh inactive.
CCOC(=O)CNC(=S)N(Cc1ccco1)Cc1ccccc1Cl was read as KCNQ2 inh -6.5* and KCNQ2 pot -6.5.
Screening O=C(COC(=O)CC(c1ccccc1)c1ccccc1)Nc1ccc(F)c(F)c1 returned KCNQ2 inh -8.1* and KCNQ2 pot -8.1.
For COc1ccc(-n2nc(C(=O)NCC(=O)NCCCN3CCOCC3)c3ccccc3c2=O)c(OC)c1 the results were KCNQ2 inh inactive.
For Cc1ccc(NC(=O)COC(=O)C2CC2(Cl)Cl)cc1C (centres undefined) the results were KCNQ2 inh inactive and KCNQ2 pot 1.1.
For C(=C\c1ccccc1)/CSc1nnc(-c2ccccc2)n1Cc1ccco1 the results were KCNQ2 inh -5.9* and KCNQ2 pot -5.9.
Screening COC(=O)Cn1nc(-c2ccc(C)cc2)c2ccccc2c1=O returned KCNQ2 inh inactive.
For O=C(COC(=O)C1CCCC1)Nc1ncc(Cl)cc1Cl the results were KCNQ2 inh inactive.
CC(C)(C)NC(=O)c1ccc2c(c1)N(CC(=O)N1CCCCC1)C(=O)C(C)(C)O2 was read as KCNQ2 inh inactive and KCNQ2 pot 0.93.
`COC(CNC(=O)CCc1c(C)nc2c(c(C)nn2-c2ccc(C)cc2)c1C)OC` gave KCNQ2 inh inactive and KCNQ2 pot 0.93.
Screening Cc1c(F)cccc1NS(=O)(=O)c1ccc2c(c1)NC(=O)CO2 returned KCNQ2 inh inactive and KCNQ2 pot 0.81.
For Cc1nc(N2CCCCC2)c2c(-c3cccs3)csc2n1 the results were KCNQ2 inh -8.2* and KCNQ2 pot -8.2.
For CCC(CC)C(=O)Nc1nnc(S(=O)(=O)N2CCCc3ccccc32)s1 the results were KCNQ2 inh inactive.
`COc1cc(OC)c(OC)cc1CNC(=O)c1cc(=O)[nH]c2ccccc12` gave KCNQ2 inh inactive and KCNQ2 pot 1.5.
CC(C)c1ccccc1NC(=O)CNCCOc1ccccc1F was read as KCNQ2 inh inactive and KCNQ2 pot 0.76.
For Cc1ccc(C2(c3ccc(C)cc3)CC2C(=O)Nc2ccc([N+](=O)[O-])cc2O)cc1 (centres undefined) the results were KCNQ2 inh -7.8* and KCNQ2 pot -7.8.
Cc1cc(C)c(S(=O)(=O)N2CCOC2CNC(=O)C(=O)NCc2ccncc2)c(C)c1 (centres undefined) was read as KCNQ2 inh inactive and KCNQ2 pot 0.04.
CCC(C(=O)N1CCN(c2cccc(Cl)c2)CC1)c1ccccc1 (centres undefined) was read as KCNQ2 inh -5.6* and KCNQ2 pot -5.6.
Screening COc1cc(C(=O)NC(=S)N(C)Cc2ccccc2)cc(OC)c1OC returned KCNQ2 inh inactive.
`Cc1ccc2ncc(S(=O)(=O)c3ccccc3)c(N3CCCCC3C)c2c1` (centres undefined) gave KCNQ2 inh -6.1* and KCNQ2 pot -6.1.
`CCCCn1c(N)c(N(CCOC)C(=O)c2ccc(C)c(S(=O)(=O)N3CCCCC3)c2)c(=O)[nH]c1=O` gave KCNQ2 inh inactive.
Screening Cc1cccc2c(N=Nc3ccc(S(=O)(=O)Nc4ccc(Cl)cc4)cc3[N+](=O)[O-])c(O)[nH]c12 returned KCNQ2 inh inactive and KCNQ2 pot 0.46.
`CCN(CC)C(=O)N1CCc2ccccc2C1CN1C(=O)c2ccccc2C1=O` (centres undefined) gave KCNQ2 inh -6.2* and KCNQ2 pot -6.2.
For CCN1CCN(S(=O)(=O)c2ccc(Cl)c(C(=O)Nc3ccccc3N3CCCCC3)c2)CC1 the results were KCNQ2 inh -5.6* and KCNQ2 pot -5.6.
Screening COc1ccc(C)cc1NC(=O)C(Sc1nnnn1C)c1ccccc1 (centres undefined) returned KCNQ2 inh inactive.
